According to PubChem BioAssay AID652180 (National Center for Advancing Translational Sciences (NCATS), 2013):
Inconclusive results are not listed. The source made the active and inactive calls. The call rests on the fitted dose curve; in most records, active means well fitted inhibition curve with a large enough effect; inconclusive means small, poorly fitted or top-dose-only effect; inactive means no such curve, though single readings can be large or run the other way.

Assay: qHTS Assay for Lipid Storage Modulators: 3T3L1 Assay against Probe and Analogs
Settings: 3T3-L1 lipid droplets, BODIPY imaging, oleic acid, 18-24 h; series mostly up to 46.1 µM; activity change, negative = decreased lipid storage: at the top concentration
How it was run: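 Lipid droplet number and size, plus cell count, were measured by imaging BODIPY- and Hoechst-stained 3T3L1 cells. Compounds (0.46% DMSO final) were co-incubated for 18-24 h with oleic acid, added at 400 uM, to induce droplets. Triacsin C served as control.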

| Structure (SMILES) | activity change, negative = decreased lipid storage | Potency |
| --- | --- | --- |
| CCOc1ccc(CCNC(=O)C2=C(C)OCCO2)cc1OCC | -14% (inactive) |  |
| O=C(NC1CCCc2c1cnn2-c1ccc(F)cc1F)c1ccn[nH]1 (centres undefined) | -26.1% (inactive) |  |
| Cc1cccc(-c2ccc3ncnc(NCc4cccc(F)c4)c3c2)c1 | 36.3% (inactive) |  |
| O=C(NC1CCCc2c1cnn2-c1cccc(O)c1)c1ccccn1 (centres undefined) | 15.9% (inactive) |  |
| CCOC(=O)C1CCN(C(=O)C(C)(C)NC(=O)Nc2ccc3c(c2)CCC3)CC1 | -38.5% (inactive) |  |
| CCOC(=O)C1CCN(C(=O)C(C)(C)NC(=O)Nc2ccc3sccc3c2)CC1 | -36.1% (inactive) |  |
| CC(C)(C)OC(=O)NCCOCCOCCOc1cccc(-n2ncc3c2CCCC3NC(=O)c2ccccn2)c1 (centres undefined) | 47% (inactive) |  |
| O=C(NCCc1ccc2c(c1)OCO2)c1cc2sccc2n1Cc1ccccc1 | -41.2% (inactive) |  |
| CCOC(=O)C1CCN(C(=O)C(C)(C)NC(=O)Nc2ccc(OC)c(Cl)c2)CC1 | -43.9% (inactive) |  |
| C[C@@H](NCCCc1cccc(C(F)(F)F)c1)c1cccc2ccccc12 | -104% (inactive) |  |
| O=C(NC1CCCc2c1cnn2-c1ccc(F)cc1F)c1ccncc1 (centres undefined) | 63.1% (inactive) |  |
| CN(C)CC(=O)NC1CCCc2c1cnn2-c1ccc(F)cc1F (centres undefined) | -13.8% (inactive) |  |
| CCOC(=O)C1CCN(C(=O)C(C)(C)NC(=O)Nc2cccc(C(=O)OC)c2)CC1 | -25.1% (inactive) |  |
| O=C(O)c1cccc(-c2noc(-c3ccccc3F)n2)c1 |  | 2640 nM (active) |
| CCOc1ccc(CCNC(=O)c2cc3sccc3n2Cc2ccccn2)cc1OCC |  | 23.5 nM (active) |
| O=C(NCCc1ccc2c(c1)OCO2)c1cc2sccc2[nH]1 | 37.4% [at 38.8 µM] (inactive) |  |
| O=C(NC1CCCc2c1cnn2-c1ccc(O)cc1)c1ccccn1 (centres undefined) | -19.4% (inactive) |  |
| CC(C)(NC(=O)Nc1ccccc1Cl)C(=O)N1CCC(C(=O)O)CC1 | -34.4% (inactive) |  |
| O=C(NC1CCCc2c1cnn2-c1ccc(F)cc1F)C1CCCCN1 (centres undefined) | -11.6% (inactive) |  |
| O=C(O)CCc1ccc(NCc2cccc(Oc3ccccc3)c2)cc1 | -49.7% (inactive) |  |
| CCOC(=O)C1CCN(C(=O)C(C)(C)NC(=O)Nc2cccc(-c3csc(C)n3)c2)CC1 | -27.4% (inactive) |  |
| CC1=C(C(=O)NC2CCCc3c2cnn3-c2ccc(F)cc2F)OCCO1 (centres undefined) | 29.3% (inactive) |  |
| CCOC(=O)C1CCN(C(=O)C(C)(C)NC(=O)Nc2ccc([N+](=O)[O-])cc2)CC1 | 3.82% (inactive) |  |
| O=C(Nc1cccc2nn(-c3ccc(F)cc3)cc12)c1ccccn1 | 55.5% (inactive) |  |
| CCOc1ccc(CCNC(=O)c2cc3sccc3n2C(C)C)cc1OCC |  | 29.6 nM (active) |
| O=C(Cc1ccccc1)NC1CCCc2c1cnn2-c1ccc(F)cc1F (centres undefined) | -11.1% (inactive) |  |
| COc1ccc(-n2ncc3c2CCCC3NC(=O)c2ccccn2)cc1 (centres undefined) | 11.4% (inactive) |  |
| CC(C)(C)OC(=O)NC1CCCc2c1cnn2-c1ccc(F)cc1F (centres undefined) | 54.4% (inactive) |  |
| O=C(NC1CCCc2c1cnn2-c1ccc(F)cc1F)c1cccs1 (centres undefined) |  | inactive |
